Results reported in the supplement of paper PMC5662767.
Structures can show the parent of a compound that is named as a salt.

These molecules were tested on Drosophila S2 cl14 SmoIP sensor cells (assay: normalized SmoIP GFP fluorescence (untreated unstimulated = 0%, untreated Hh-stimulated = 100%); higher = more Smo activation sensor fluorescence). Details: stimulation: mock conditioned medium (-Hh); compound concentration: 2 uM; 24 h.
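Note: flow cytometry read-out as median GFP intensity of gated cells, compounds added 30 min before Hh-conditioned or mock medium, mock-treated cells serving as unstimulated baseline.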

| Structure (SMILES) | normalized SmoIP GFP fluorescence [%] |
| --- | --- |
| O=C(NOC[C@H](O)CO)c1ccc(F)c(F)c1Nc1ccc(I)cc1F | 77.1 |
| Cc1cc(NC(=O)Nc2ccc(N(C)C)cc2)c2cc(F)cc(F)c2n1 | 24.9 |
| CCOc1ccn(-c2ccc(F)cc2)c(=O)c1C(=O)Nc1ccc(Oc2ccnc(N)c2Cl)c(F)c1 | -5.22 |
| C[C@]12CC[C@@H]3c4ccc(O)cc4C[C@@H](CCCCCCCCC[S+]([O-])CCCC(F)(F)C(F)(F)F)[C@H]3[C@@H]1CC[C@@H]2O (stereo partly specified) [Fulvestrant] | 12.4 |
| Nc1ncn([C@H]2C[C@H](O)[C@@H](CO)O2)c(=O)n1 [Decitabine] | 25.6 |
| CCOC(=O)[C@H](CCc1ccccc1)N[C@H]1CCc2ccccc2N(CC(=O)O)C1=O [Benazepril-hydrochloride] | 1.35 |
| CCOc1cc(CC(=O)N[C@@H](CC(C)C)c2ccccc2N2CCCCC2)ccc1C(=O)O [Repaglinide] | 6.52 |
| Cc1[nH]c2ccccc2c1CCNCc1ccc(/C=C/C(=O)NO)cc1 | 81.3 |
| C[C@H](NCc1ccc(OCc2cccc(F)c2)cc1)C(N)=O [Safinamide-mesilate] | 4.04 |
| c1cnc2cc3c(cc2n1)[C@@H]1CNC[C@H]3C1 [Varenicline-tartrate] | 2.97 |
| Clc1ccc(C2(c3ccc(-c4cn[nH]c4)cc3)CCNCC2)cc1 | 17.1 |
| CCOC(=O)N1CCC(=C2c3ccc(Cl)cc3CCc3cccnc32)CC1 [Loratadine] | 11 |
| C=CC[N+]1([C@H]2C[C@H]3[C@@H]4CC[C@H]5C[C@H](O)[C@@H](N6CCOCC6)C[C@]5(C)[C@H]4CC[C@]3(C)[C@H]2OC(C)=O)CCCC1 [Rocuronium-bromide] | 10.2 |
| C[C@]12CCC3=C4CCC(=O)C=C4CC[C@H]3[C@@H]1CC[C@@]2(O)CC#N [Dienogest] | 10.2 |
| O=C(c1cc(Cc2n[nH]c(=O)c3ccccc23)ccc1F)N1CCN(C(=O)C2CC2)CC1 [AZD2281(Olaparib)] | 1.35 |
| COc1cc(Nc2nc3ccccc3nc2NS(=O)(=O)c2ccc(NC(=O)c3ccc(C)c(OC)c3)cc2)cc(OC)c1 | 5.66 |
| NC(=O)Nc1cc(-c2cccc(F)c2)sc1C(=O)N[C@H]1CCCNC1 | 45 |
| COc1ccc2cc(-c3nc(-c4ccc([S+](C)[O-])cc4)[nH]c3-c3ccncc3)ccc2c1 (stereo unspecified) [Tie2-kinase-inhibitor] | 21.9 |

| Structure (SMILES) | normalized SmoIP GFP fluorescence [%] |
| --- | --- |
| O=C(/C=C/c1ccc(CN(CCO)CCc2c[nH]c3ccccc23)cc1)NO | 79.7 |
| COc1ccccc1OCC(O)CN1CCN(CC(=O)Nc2c(C)cccc2C)CC1 (stereo unspecified) [Ranolazine-dihydrochloride] | 2.97 |
| O=c1cc(-c2cccc3c2Sc2ccccc2S3)oc(N2CCOCC2)c1 | 2.43 |
| C#CCC(Cc1cnc2nc(N)nc(N)c2n1)c1ccc(C(=O)N[C@@H](CCC(=O)O)C(=O)O)cc1 (stereo partly specified) [Pralatrexate(Folotyn)] | 13.3 |
| C[C@]12CC[C@@H]3c4ccc(O)cc4CC[C@H]3[C@@H]1CCC2=O [Estrone] | 5.12 |
| COc1ccc(S(=O)(=O)N(C(C)=O)c2ccccc2/C=C/c2cc[n+]([O-])cc2)cc1 | 1.03 |
| CCc1cc(Nc2nccc(-c3c(-c4ccc(OC)c(C(=O)Nc5c(F)cccc5F)c4)nc4ccccn34)n2)c(OC)cc1N1CCC(N2CCN(S(C)(=O)=O)CC2)CC1 | 25.3 |
| COc1nc(C)cnc1NS(=O)(=O)c1cccnc1-c1ccc(-c2nnco2)cc1 [Zibotentan(ZD4054)] | -1.13 |
| N#CC(=C(/N)Sc1ccccc1N)/C(C#N)=C(/N)Sc1ccccc1N | 23.1 |
| CC1=C(C(=O)Nc2cc3cn[nH]c3cc2F)C(c2ccc(C(F)(F)F)cc2)CC(=O)N1 (stereo unspecified) | -1.88 |
| CS(=O)(=O)c1ccc(C(=O)Nc2ccc(Cl)c(-c3ccccn3)c2)c(Cl)c1 | 36.8 |
| COc1ccccc1N1CCN(CC(O)COc2cccc3ccccc23)CC1 (stereo unspecified) [Naftopidil-Dihydrochloride] | -1.88 |
| Cc1nc(C(=O)NCC(=O)O)c(O)c2ccc(Oc3ccccc3)cc12 | 11 |
| COC(=O)N[C@H](C(=O)N[C@@H](Cc1ccccc1)[C@@H](O)CN(Cc1ccc(-c2ccccn2)cc1)NC(=O)[C@@H](NC(=O)OC)C(C)(C)C)C(C)(C)C [Atazanavir] | -0.0496 |
| O=C(Nc1ccc(OC(F)(F)F)cc1)c1sccc1NCc1ccnc2ccccc12 | 9.86 |
| CN(C)CCc1c[nH]c2ccc(Cn3cncn3)cc12 [Rizatriptan-Benzoate(Maxalt)] | -0.265 |
| COC(=O)Nc1ccc(-c2nc(N3CCOCC3)c3cnn(C4CCN(C(=O)OC)CC4)c3n2)cc1 | -12.5 |
| O=c1c(-c2ccc(O)cc2)coc2cc(O)cc(O)c12 [Genistein] | -0.804 |
